From PubChem BioAssay (NCATS) come the findings set out here.

Each structure is given as a SMILES string. Where “and” joins values, the source holds several entries; their conditions need not be identical. Identical values can stand only once. Records with an inconclusive call do not appear. Values without a mark were called inactive. Calls of active or inactive are those of the source. Unless noted, the call rests on the fitted dose curve; in most records, active means well fitted curve in the direction sought with a large enough effect; inconclusive means small, poorly fitted or top-dose-only effect, or another doubt; inactive means no such curve, though single readings can be large; an effect the other way counts as inactive or inconclusive.

Test [1] deals with Cellular tumor antigen p53 (Homo sapiens) (UniProt P04637). Kind of test: Primary qHTS for small molecule compounds that upregulate eGFP-tagged delta133p53alpha (in N-terminal) cells. (AID 2060322).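 Further: cells pre-induced with doxycycline then dosed without doxycycline; 0% = DMSO vehicle and 100% = reference activator; nearly all actives have a fitted effect of over 75% in size.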 The following applies: NCI-H358 eGFP-delta133p53alpha fluorescence, 24 h; activation: stronger effect = higher value. The method in brief:
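NCI-H358 cells pre-induced 24 h with 10 ng/ml doxycycline for eGFP-delta133p53alpha, plated dox-free and exposed 24 h at 37C to titrated compounds. Fixed, Hoechst-stained; gated GFP peak intensity by laser scanning cytometry, normalized to DMSO (0%) and 57.5 uM 5-azacytidine (100%).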

The target is the same in test [2]. As to the kind of experiment: Primary qHTS for small molecule compounds that upregulate eGFP-tagged delta133p53alpha (in C-terminal) cells. (AID 2060324). Further: potency means the concentration at half of the fitted maximal effect. As to conditions: NCI-H358 delta133p53alpha-eGFP (C-terminal tag), GFP fluorescence imaging, 24 h; series mostly up to 57.5 µM. The method in brief: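 Doxycycline (100 ng/ml, 24 h) first induced the eGFP fusion in NCI-H358 C-terminal-tag cells. Washed-out cells then received titrated compounds for 24 h at 37 °C before paraformaldehyde fixation, Hoechst staining and cytometric GFP quantification.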

The target in test [3] is Aldehyde dehydrogenase, mitochondrial (Homo sapiens) (UniProt P05091). As to the kind of experiment: qHTS for Inhibitors of the Aldehyde Dehydrogenase Family (ALDH2) Validation screens (AID 2061302; active means well fitted inhibition curve with a large enough effect; title and protocol of this record describe different tests; further: potency means the concentration at half of the fitted maximal effect). As to conditions: ALDH inhibition qHTS; series mostly up to 42.6 µM.
Test [4] is described as follows: qHTS for Inhibitors of the Aldehyde Dehydrogenase Family (ALDH1A2, ALDH1A3, ALDH2, ALDH3A1) (AID 2061307). Further: nearly all actives have a fitted effect of over 50% in size. As to conditions: ALDH inhibition qHTS; series mostly up to 50.3 µM.
In test [5] the target is Retinaldehyde dehydrogenase 3 (Homo sapiens) (UniProt P47895). As to the kind of experiment: qHTS for Inhibitors of the Aldehyde Dehydrogenase Family (ALDH1A3) Confirmatory screens (AID 2061311). Further: nearly all actives have a fitted effect of over 60% in size. Further: potency means the concentration at half of the fitted maximal effect. As to conditions: ALDH inhibition qHTS; series mostly up to 46 µM.
Test [6] concerns the target Retinal dehydrogenase 2 (Homo sapiens) (UniProt O94788). As to the kind of experiment: qHTS for Inhibitors of the Aldehyde Dehydrogenase Family (ALDH1A2) Confirmation screens (AID 2061314). Further: nearly all actives have a fitted effect of over 65% in size. Further: potency means the concentration at half of the fitted maximal effect. As to conditions: ALDH1A2 enzyme inhibition qHTS confirmation; series mostly up to 45.9 µM.
The target in test [7] is Aldehyde dehydrogenase, mitochondrial (Homo sapiens) (UniProt P05091). Kind of test: qHTS for Inhibitors of the Aldehyde Dehydrogenase Family (ALDH2) Confirmatory screens (AID 2061303; active means well fitted inhibition curve with a large enough effect; title and protocol of this record describe different tests; further: nearly all actives have a fitted effect of over 45% in size; further: potency means the concentration at half of the fitted maximal effect). The following applies: ALDH inhibition qHTS; series mostly up to 45.4 µM.
Test [8] deals with Aldehyde dehydrogenase 1A1 (Homo sapiens) (UniProt P00352). Kind of test: qHTS for Inhibitors of the Aldehyde Dehydrogenase Family (ALDH1A1) Confirmatory screens (AID 2061316). Further: nearly all actives have a fitted effect of over 65% in size. Further: potency means the concentration at half of the fitted maximal effect. As to conditions: ALDH inhibition qHTS; series mostly up to 47.3 µM.
Test [9] in a line: BET inhibitor-based combinations targeting novel dependencies in MECOM-rearranged (r) AML: OCI-AML3 cell line (AID 2202232). Further: nearly all actives have a fitted effect of over 35% in size. Further: potency means the concentration at half of the fitted maximal effect. The following applies: CellTiter-Glo luminescence, 48 h; Potency: OCI-AML3 viability; series mostly up to 46 µM. Summed up: (§1)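 500 cells/well; 11-pt dose curve; 48 h, standard incubator; CellTiter-Glo luminescence after 15 min RT; DMSO/empty-well normalization; AUC plus Z-AUC (mean-centered within each line).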

A short description of test [10]: BET inhibitor-based combinations targeting novel dependencies in MECOM-rearranged (r) AML: MV-4-11 cell line (AID 2202233).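 Further: plate controls were DMSO for no effect and blank wells for full effect; nearly all actives have a fitted effect of over 45% in size.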 The following applies: MV-4-11 AML viability, CellTiter-Glo luminescence, 48 h; series mostly up to 46 µM. The method in brief: (§2)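 Cells were plated at 500 per well and exposed to each drug across an 11-point dose range for 48 hr at standard incubator conditions. Viability was read by CellTiter-Glo luminescence, and activity was expressed as AUC and per-cell-line Z-transformed AUC.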

Test [11] can be described thus: BET inhibitor-based combinations targeting novel dependencies in MECOM-rearranged (r) AML: AML-191 cell line (AID 2202236; further: nearly all actives have a fitted effect of over 35% in size; further: potency means the concentration at half of the fitted maximal effect). The following applies: AML-191 viability, CellTiter-Glo luminescence, 48 h; series mostly up to 46 µM. Summed up: as §1
Test [12] deals with Retinaldehyde dehydrogenase 3 (Homo sapiens) (UniProt P47895). Kind of test: qHTS for Inhibitors of the Aldehyde Dehydrogenase Family (ALDH1A3) Validation screen (AID 2061312). Further: on the % scale 0 is the no-effect control and ±100 the full control effect; nearly all actives have a fitted effect of over 45% in size. The following applies: ALDH1A3 enzyme inhibition qHTS validation, fluorescence; series mostly up to 84.7 µM.
The target is the same in test [13]. Kind of test: qHTS for Inhibitors of the Aldehyde Dehydrogenase Family (ALDH1A3) Primary screen (AID 2061315).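 Further: plate controls were DMSO vehicle for no effect and reference inhibitor for full effect.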 As to conditions: ALDH inhibition qHTS; series mostly up to 56 µM.
The nature of test [14]: BET inhibitor-based combinations targeting novel dependencies in MECOM-rearranged (r) AML: UCSD-AML1 cell line (AID 2202235).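 Further: plate controls were DMSO vehicle wells for no effect and blank wells for full effect; nearly all actives have a fitted effect of over 40% in size.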 The following applies: UCSD-AML1 AML cells viability, CellTiter-Glo, 48 h; series mostly up to 46 µM. Summed up: as §2
In test [15] the target is Aldehyde dehydrogenase, mitochondrial (Homo sapiens) (UniProt P05091). As to the kind of experiment: qHTS for Inhibitors of the Aldehyde Dehydrogenase Family (ALDH2) Primary screen (AID 2061308).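 Further: plate controls were vehicle for no effect and reference inhibitor for full effect; nearly all actives have a fitted effect of over 55% in size.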 As to conditions: ALDH2 enzyme inhibition qHTS, 1536-well; series mostly up to 56 µM.
Test [16] can be described thus: BET inhibitor-based combinations targeting novel dependencies in MECOM-rearranged (r) AML: SET-2 cell line (AID 2202231).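 Further: plate controls were DMSO treated cells for no effect and wells without cells for full effect; nearly all actives have a fitted effect of over 35% in size.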 The following applies: SET-2 AML cells viability, CellTiter-Glo luminescence, 48 h; viability: stronger effect = lower value, concentration not given here. Summed up: as §1
A short description of test [17]: BET inhibitor-based combinations targeting novel dependencies in MECOM-rearranged (r) AML: HNT-34 cell line (AID 2202234).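 Further: plate controls were vehicle wells for no effect and cell-free wells for full effect; nearly all actives have a fitted effect of over 35% in size.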 The following applies: HNT-34 AML viability, CellTiter-Glo luminescence, 48 h; series mostly up to 46 µM. Summed up:
as §2

Test [18] can be described thus: BET inhibitor-based combinations targeting novel dependencies in MECOM-rearranged (r) AML: AML-194 cell line (AID 2202237;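 further: plate controls were vehicle wells for no effect and wells without cells for full effect; nearly all actives have a fitted effect of over 40% in size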). The following applies: AML-194 (MECOM-r AML) viability, CellTiter-Glo, 48 h; series mostly up to 46 µM. The method in brief: as §1

Chain of Cellular tumor antigen p53 (Homo sapiens) (P04637 whole entry, looked up): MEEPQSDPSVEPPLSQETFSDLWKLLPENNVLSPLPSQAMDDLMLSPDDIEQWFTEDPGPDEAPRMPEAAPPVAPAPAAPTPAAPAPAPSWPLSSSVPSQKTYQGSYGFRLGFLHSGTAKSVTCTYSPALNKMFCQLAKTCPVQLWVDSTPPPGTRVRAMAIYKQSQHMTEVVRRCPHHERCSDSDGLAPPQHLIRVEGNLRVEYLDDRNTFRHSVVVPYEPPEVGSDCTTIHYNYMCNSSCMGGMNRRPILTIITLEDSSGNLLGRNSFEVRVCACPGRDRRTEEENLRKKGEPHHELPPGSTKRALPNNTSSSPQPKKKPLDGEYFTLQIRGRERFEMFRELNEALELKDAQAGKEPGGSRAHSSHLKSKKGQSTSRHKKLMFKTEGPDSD

In the case of `COc1ccc(/C=C/c2nc(NCCCN(C)C)c3ccccc3n2)cc1`, the activation in test [1] is -29.6%. The Potency result in test [2], in test [3] and in test [4] was “inactive” each time.
On to `C#CCN(C)Cc1ccccc1`, for which, in test [1], the activation is 2.82% and -8.29%. Also, the Potency result in [2] and in test [3] was “inactive” throughout.
Consider `COc1cc2c(CCNC(C)=O)c[nH]c2cc1Cl`, for which the activation in test [1] was -18.2%. In addition, the Potency result in test [2], in [3], in [4], in test [5] and in [6] was “inactive” throughout.
Turning to `Cc1cc(O)c2c(c1)C(=O)c1cc(O)cc(O)c1C2=O`, in [1], the activation is -1.13% and -38%. Moreover, the Potency in test [2] is 26.9 µM (active); in test [3] it was 3.16 µM (active); in test [7], 0.712 µM (active); in test [5] it was 11.3 µM (active); in test [6], 6.34 µM (active); in test [8], 2.52 µM (active). The Potency was 9.34 µM (active) in test [9] and 16.6 µM (active) in test [11]. The Potency entry in test [10] is “inactive”.
Consider `CCCCCCN(CCCCCC)C(=O)Cc1c(-c2ccc(F)cc2)[nH]c2ccccc12`, for which, in [1], the activation was -10.8%. The Potency entry in test [2], in [7], in [4], in test [5], in test [6] and in test [8] was “inactive” in each case. Moreover, in test [3], the Potency was 10 µM (active).
For the compound `O=c1ccc2c(OCCCCc3ccccc3)c3ccoc3cc2o1`, in [1], the activation was -37.4%. Besides, the Potency result in test [2] and in test [3] was “inactive” throughout. The Potency in test [4] is 1.12 µM (active); in [5], 12.6 µM (active).
With `CN(CCCOc1ccc(Cc2ccccc2)cc1)CCC(=O)O`, the activation in test [1] was -0.922% and -7.16%. Also, the Potency result in [2], in test [3], in [7], in [4], in test [5] and in [12] was “inactive” in each case. Also, the Potency result in test [13] is “inactive”.
Turning to `CCOC(=O)c1cnc2c(cnn2CC)c1NN=C(C)C`, the activation in [1] is 11.7% and -44.5%. The Potency result in test [2], in test [3], in test [7] and in test [4] was “inactive” each time.
With `Cc1cn[nH]c1`, the activation in test [1] is 25.4% and 16.2% and -25.1%. Besides, the Potency entry in [2], in [3], in [7], in [5], in test [8] and in test [14] was “inactive” throughout.
On to `Cc1cc(N)c2ccccc2[n+]1CCCCCCCCCC[n+]1c(C)cc(N)c2ccccc21`, for which the activation in [1] is 10%. The Potency entry in [2], in test [3], in test [7], in test [4], in test [15] and in test [5] was “inactive” in each case. Further, the Potency entry in test [12], in test [6], in [13] and in test [8] was “inactive” in each case.
As for `c1ccc(C(NCCNC(c2ccccc2)c2ccccc2)c2ccccc2)cc1`, the activation in test [1] was -16.9%. In addition, the Potency entry in test [2], in test [3], in test [7], in [4], in [5] and in [6] was “inactive” in each case. The Potency result in test [8] is “inactive”.
As for `NC(=S)c1ccc[n+]([C@@H]2O[C@@H](COP(=O)([O-])OP(=O)(O)OC[C@H]3O[C@@H](n4cnc5c(N)ncnc54)[C@H](OP(=O)(O)O)[C@@H]3O)C(O)C2O)c1` (some centres undefined), the activation in test [1] is -2.21%. Besides, the Potency result in test [2], in test [3] and in test [7] was “inactive” in each case. In addition, the Potency in test [4] is 20.1 µM (active); in [8], 25.2 µM (active).
Turning to `CN1CCC2(CCN3CCc4c(oc5ccccc45)C3C2)N(C)C1=O` (centres undefined), in test [1], the activation was -14.7%. For the same compound, the Potency entry in [2], in test [3], in [7], in test [4], in test [5] and in test [8] was “inactive” in each case.
Turning to `Oc1ccc(Cn2cc[nH]c2=S)cc1`, the activation in test [1] is -47.8%. Moreover, the Potency entry in test [2], in [3], in test [7] and in [6] was “inactive” throughout.
Turning to `O=NN(CCCl)C(=O)NCCCl`, the activation in test [1] is -1.09% and 45.2%. In addition, the Potency entry in test [2], in test [3], in [9], in test [10], in test [17] and in [11] was “inactive” throughout. The Potency result in test [18] is “inactive”. The Potency in [7] was 15.8 µM (active); in test [5] it was 12.7 µM (active); in [8], 22.5 µM (active). In test [16], the viability was 104%.
As to `N.N.N.N.N.N.N.N.N.N.N.N.N.N.O.O.[Ru+4].[Ru+5].[Ru+5]`, the activation in test [1] was 4.58%. Also, the Potency result in test [2], in test [3], in test [7], in test [4] and in test [8] was “inactive” each time.
Consider `CCc1ccc(/C=C2/SC(=S)NC2=O)cc1`, for which, in test [1], the activation was -0.0291%. The Potency result in test [2], in [3], in [4], in [5], in test [12] and in test [6] was “inactive” in each case. For the same compound, the Potency result in [9], in test [10], in test [17], in test [14], in [11] and in test [18] was “inactive” throughout. Also, the viability in [16] was 89.4%.
For `CC1=C(C)C(=O)C(CCCCC#CCCCC#CCO)=C(C)C1=O`, the activation in test [1] was 18.6% and 0.426%. For the same compound, in [2], the Potency result was “inactive”. For the same compound, the Potency in test [3] is 5.01 µM (active); in [7] it was 4.49 µM (active); in test [4], 7.12 µM (active); in test [5], 0.504 µM (active); in [8], 1.27 µM (active).
Consider `CC(C)NCC(O)COc1cccc2[nH]ccc12` (centres undefined), for which the activation in test [1] was -9.6% and -5.67% and -6.98%. The Potency result in test [2], in test [3], in test [15], in test [12] and in test [13] was “inactive” each time.
`CCCNC(=O)NS(=O)(=O)c1ccc(Cl)cc1`: in test [1], the activation is -9.6% and 2.39% and -46.5%. Besides, the Potency result in [2], in [3], in test [15], in test [12] and in test [13] was “inactive” throughout.
